Activity calls are given as the source filed them. Rule for the calls: active = hit-call score of the fitted dose curve at least 0.9, where 1 is the maximum; inactive = score below 0.9.

This assay in a line: BSK_SAg_PBMCCytotoxicity: PBMC Cytotoxicity Assessment in the BioMAP Diversity Plus: SAg Assay (AID 2283093).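 Note: fitted both ways against DMSO so a hit may be loss or gain of signal.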 As to conditions: primary human HUVEC with PBMC. As to the method: BSK_SAg is a cell-based, multiplexed-readout assay that uses umbilical vein endothelium and peripheral blood mononuclear cells, a human vascular primary cell co-culture, with measurements taken at 24 hours after chemical dosing in a 96-well plate.BSK_SAg_PBMCCytotoxicity is an assay component measured in the BSK_SAg assay. It measures Alamar blue related to cell death using Alamar Blue Reduction technology.Data from the assay component BSK_SAg_PBMCCytotoxicity was analyzed into 1 assay endpoint. This assay endpoint, BSK_SAg_PBMCCytotoxicity, was analyzed with bidirectional fitting relative to DMSO as the negative control and baseline of activity. Using a type of viability reporter, gain or loss-of-signal activity can be used to understand changes in the viability. Furthermore, this assay endpoint can be referred to as a secondary readout, because this assay has produced multiple assay endpoints where this one serves a viability function. To generalize the intended target to other relatable targets, this assay endpoint is annotated to the cell cycle intended target family, where the subfamily is cytotoxicity.
The levels of cell surface (or secreted, indicated by the prefix "s") biomarker endpoints were measured by ELISA. Overt cytotoxicity to cells in confluent adherent cultures (all systems other than the BT system) was assessed by measuring total protein levels using sulforhodamine B (SRB) staining in parallel cultures at the time of biomarker measurements, indicated as SRB endpoints. For proliferation assays for adherent cell types, individual cell types are cultured at sub-confluence and relative cell numbers quantified by SRB staining at time points optimized for each system (48 h: 3C and CASM3C systems; 72 h: BT and HDF3CGF systems; 96 h: SAg system). SRB was performed by staining cells with 0.1% SRB after fixation with 10% TCA and reading wells at 560 nm.Viability and proliferation of PBMC (T cells) was quantified by Alamar Blue reduction for the SAg and BT systems. For PBMC viability (referred to as PBMC Cytotoxicity within the assay endpoint names), cells were plated (75,000/well in a 96-well plate) and then chemical samples added for 1 h before addition of activators, SEB and TSST-1 (20 ng/mL final concentration each). Cells were incubated for 90 h. Then, Alamar Blue (20 uL/well) (Invitrogen, Cat DAL1100) was added for 6 h, and the plates were read with a fluorescence microplate reader at 546/580 nm (excitation/emission). For PBMC proliferation, cells were plated and activated as above but incubated for only 16 h prior to addition of Alamar Blue. Plates were read after 6 h.
For the compound `CC(=O)S[C@H](C(=O)N[C@H]1Cc2ccccc2[C@H]2CCC[C@@H](C(=O)O)N2C1=O)C(C)C`, the outcome was inactive.

As for `CCCC(=O)O`, the result was inactive.

Regarding `Nc1nc(Cl)nc2c1ncn2[C@H]1C[C@H](O)[C@@H](CO)O1`, the AC50 (as a rule, the midpoint of the concentration-response curve, whichever way the signal moves) was 0.642 µM (active).

In the case of `CC(C)NCC(O)c1ccc(O)c(O)c1` (stereo not given), the AC50 is 13.5 µM (active).

Take `CCCCCCCCCCCCCCOS(=O)(=O)O`: the AC50 was 34.2 µM (active).

On to `O=C(Oc1ccccc1)c1cccc(C(=O)Oc2ccccc2)c1`, for which the result was inactive.

With `CC(=O)CC(c1ccccc1)c1c(O)c2ccccc2oc1=O` (stereo not given), the outcome was inactive.

`Cc1occc(=O)c1O`: the result was inactive.

For the compound `Cc1ccc(C(C)(C)C)c(O)c1`, the result was inactive.

Regarding `COC(=O)CCCC(=O)OC`, the outcome was inactive.

With `CC(C)(C)c1ccccc1`, the result was inactive.

Turning to `COC(=O)[C@H]1[C@H]2C[C@@H]3c4[nH]c5cc(OC)ccc5c4CCN3C[C@H]2C[C@@H](OC(=O)c2cc(OC)c(OC)c(OC)c2)[C@@H]1OC`, the AC50 is 23.9 µM (active).

Take `OCC(CO)n1cnc(-c2ccc(F)cc2)c1-c1ccnc(Oc2ccccc2)n1`: the AC50 is 2.47 µM (active).

Turning to `COc1ccc(OC(F)(F)F)cc1CN[C@H]1CCCN[C@H]1c1ccccc1`, the AC50 is 26.6 µM (active).

For the compound `N[C@@H](Cc1c[nH]c2ccccc12)C(=O)O`, the outcome was inactive.

Turning to `CC(C)(O)c1ccc(CNC(=O)c2cccnc2Oc2ccc(F)cc2)cc1`, the outcome was inactive.

`O=C1O[C@H]([C@H](O)CO)C(O)=C1O`: the result was inactive.

Regarding `CCc1nc(N)nc(N)c1-c1ccc(Cl)cc1`, the outcome was inactive.

On to `Cc1c(C)c2c(c(C)c1O)CCC(C)(COc1ccc(CC3SC(=O)NC3=O)cc1)O2` (stereo not given), for which the AC50 was 20 µM (active).

As to `NCCOCCOCCN`, the result was inactive.

With `CC(=O)OC1CC(C)OC(C)O1` (stereo not given), the outcome was inactive.

As for `CC1=C(C)S(=O)(=O)CCS1(=O)=O`, the outcome was inactive.

With `CC(=O)O`, the outcome was inactive.

For the compound `c1ccc2occc2c1`, the outcome was inactive.

`O=C(N[C@@H](c1ccccc1)[C@@H]1CCCCN1)c1cccc(C(F)(F)F)c1Cl`: the AC50 is 20 µM (active).

With `CC(C)c1cccc(C(C)C)c1`, the result was inactive.

In the case of `OCC(O)CO`, the outcome was inactive.

With `O=Cc1ccccc1C=O`, the result was inactive.

As to `O=C(O)CN(CC(=O)O)CC(=O)O`, the result was inactive.

On to `O=C(O)CC(O)(CC(=O)O)C(=O)O`, for which the result was inactive.

As to `CCCCCCCC(=O)OC`, the outcome was inactive.

For `CCC(C)N(C)C(=O)c1cc2ccccc2c(-c2ccccc2Cl)n1` (stereo not given), the outcome was inactive.

As for `CN(C)C(=O)NC1(c2ccccc2)CCN(CC[C@@]2(c3ccc(F)c(F)c3)CN(C(=O)c3ccccc3)CCO2)CC1`, the outcome was inactive.

As for `C/C=C/c1ccc(OC)cc1`, the outcome was inactive.

Take `CCCCC(CC)CO` (stereo not given): the result was inactive.

As to `Oc1ccc(O)cc1`, the AC50 is 12.8 µM (active).

`CS(=O)(=O)c1ccc([C@@H](C[C@H]2CCC(=O)C2)C(=O)Nc2cnccn2)cc1Cl`: the outcome was inactive.

As for `CCCCc1nc2cccnc2n1Cc1ccc(-c2ccccc2-c2nnn[nH]2)cc1`, the result was inactive.

As for `CCN(CC)CCOc1ccc(C(=C(Cl)c2ccccc2)c2ccccc2)cc1`, the AC50 is 6.29 µM (active).

On to `NC(=Nc1ccccc1)Nc1ccccc1`, for which the outcome was inactive.

For the origin of these results see PubChem BioAssay (EPA / NIEHS).
